Screening results as filed in PubChem BioAssay.
Most compounds without a hit are left out; they make up all but 18% or so of the library.
IL1B secr inh – qHTS for Inhibitors of Inflammasome Signaling: IL-1-beta AlphaLISA Primary Screen; activity change, % at 57.5 µM; THP-1 LPS/ATP IL-1B secretion, AlphaLISA, 16 h; active compounds read low; actives 4.7% (n = 360,000); in the data active = activity change below about -50%; inconclusive = mostly about -30% to -49%
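THP-1 cells pretreated 1 hr with compounds (up to 57.5 uM final), then stimulated with LPS (250 ng/mL final) plus ATP (1.25 mM final); secreted IL-1B measured by AlphaLISA after 16 hr, decreased signal indicating inhibition.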
DT40 TDP1 CPT – qHTS for Inhibitors of human tyrosyl-DNA phosphodiesterase 1 (TDP1): qHTS in cells in presence of CPT; actives 12% (n = 420,000); chicken DT40 Tdp1-/-;hTDP1 cells + 20 nM CPT, ATP luminescence, 48 h; AID 686979, 2013; Potency, µM (top dose mostly 46.2 µM), without a hit: at the top dose activity change, negative = growth inhibition, most hits filed as inhibitors; note: potency is the fitted concentration of half-maximal effect; nearly all actives have a fitted effect of over 55% in size
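Cell growth measured by CellTiter-Glo luminescence after a minimum 48 h, 37 C compound exposure with 20 nM CPT in Tdp1-knockout DT40 cells stably expressing hTDP1, seeded 400/well; qHTS titration format.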
TDP1 cell noCPT – qHTS for Inhibitors of human tyrosyl-DNA phosphodiesterase 1 (TDP1): qHTS in cells in absence of CPT; actives 15% (n = 420,000); Potency, µM (doses to about 46.2 µM), without a hit: at the highest dose activity change, negative = growth inhibition, most hits filed as inhibitors; DT40 Tdp1-/- hTDP1 cells, no CPT, ATP luminescence, 48 h; AID 686978, 2013; note: potency is the fitted concentration of half-maximal effect; nearly all actives have a fitted effect of over 55% in size
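Growth kinetics read by CellTiter-Glo luminescence after ≥48 hr at 37 °C. Cells: DT40 Tdp1-/- stably carrying human TDP1, 400 per well, compound exposure in the absence of CPT (DMSO vehicle).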
CtBP-E1A blk – qHTS Assay for Inhibitors of the CtBP/E1A Interaction | activity change, % (test concentration not listed) | CtBP / adenovirus E1A interaction (AlphaScreen) | AlphaScreen GST-E1A/His-CtBP binding, 1536-well; active compounds read low | AID 651724, 2012 | actives 0.49% (n = 340,000); in the data active = activity change below about -65%; inconclusive = mostly about -30% to -63%
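GST-E1A and His-tagged CtBP (125 nM each as 5X stock) were preincubated with pin-transferred compound for 2 h at 37 °C in the dark, then glutathione donor and nickel acceptor beads were added for 1 h before AlphaScreen reading.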
Six1-Eya2 blk – qHTS Assay for Inhibitors of the Six1/Eya2 Interaction | Homeobox protein SIX1 (Homo sapiens) + Protein phosphatase EYA2 (Homo sapiens), … | AlphaScreen GST-Six1/His-Eya2 binding, biochemical; active compounds read low | activity change, % (test concentration not listed) | actives 0.56% (n = 360,000); in the data active = activity change below about -65%; inconclusive = mostly about -30% to -63%
Target sequence (O00167 whole entry, looked up): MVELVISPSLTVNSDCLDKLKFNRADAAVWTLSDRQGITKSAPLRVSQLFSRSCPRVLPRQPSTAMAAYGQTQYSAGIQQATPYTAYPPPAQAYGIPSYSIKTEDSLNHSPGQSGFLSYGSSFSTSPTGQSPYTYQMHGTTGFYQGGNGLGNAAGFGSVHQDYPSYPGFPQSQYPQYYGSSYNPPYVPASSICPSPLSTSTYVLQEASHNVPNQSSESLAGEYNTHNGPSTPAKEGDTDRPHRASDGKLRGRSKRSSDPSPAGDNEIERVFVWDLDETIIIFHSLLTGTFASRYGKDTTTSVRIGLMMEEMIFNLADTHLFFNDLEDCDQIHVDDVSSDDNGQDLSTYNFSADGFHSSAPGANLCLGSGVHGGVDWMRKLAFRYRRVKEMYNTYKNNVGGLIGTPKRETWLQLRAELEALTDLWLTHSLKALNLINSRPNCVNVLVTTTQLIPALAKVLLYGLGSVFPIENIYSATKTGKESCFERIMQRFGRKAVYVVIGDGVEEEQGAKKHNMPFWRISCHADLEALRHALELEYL
Target sequence (Q15475 whole entry, looked up): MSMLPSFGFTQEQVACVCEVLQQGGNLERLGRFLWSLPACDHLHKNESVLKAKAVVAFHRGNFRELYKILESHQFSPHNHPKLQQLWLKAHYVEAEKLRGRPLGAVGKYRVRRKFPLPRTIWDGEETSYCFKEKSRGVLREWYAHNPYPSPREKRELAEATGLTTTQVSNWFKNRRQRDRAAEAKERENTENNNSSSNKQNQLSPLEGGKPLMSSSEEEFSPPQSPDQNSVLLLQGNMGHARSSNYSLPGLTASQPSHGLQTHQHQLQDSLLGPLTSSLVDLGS
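Six1/Eya2 binding was read as AlphaScreen signal after compounds were pinned into GST-Six1 plus His-tagged Eya2 (5X stock 250/500 nM) in pH 8.0 Tris/NaCl/TCEP buffer, beads added, then incubated 1 h, 37 C, dark.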
TDP1 block – qHTS Assay for Inhibitors of Tyrosyl-DNA Phosphodiesterase (TDP1); Tyrosyl-DNA phosphodiesterase 1 (Homo sapiens), Q9NUW8; recombinant TDP1, AlphaScreen DNA substrate cleavage; Potency, µM (series often up to 130 µM), for the others: at the top dose activity change, negative = inhibition, actives largely listed as inhibitors; actives 0.28% (n = 350,000); AID 485290, 2010; note: potency is the fitted concentration of half-maximal effect; nearly all actives have a fitted effect of over 40% in size
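Signal: AlphaScreen proximity between streptavidin donor and anti-FITC acceptor beads on intact substrate. Reaction: Tdp1 1 nM, substrate 15 nM final, 5 min RT after 15 min compound preincubation.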
Numbers without * were called inactive; ? = inconclusive; . = no result given. Unless noted, calls come from the whole dose curve; as a rule, active = well fitted curve in the direction sought with a large enough effect; inconclusive = small, poorly fitted or top-dose-only effect, or another doubt; inactive = no such curve, though single readings can be large; an effect the other way counts as inactive or inconclusive. % is set by controls: 0 for no effect and ±100 for the full control effect.

SMILES | IL1B secr inh | DT40 TDP1 CPT | TDP1 cell noCPT | CtBP-E1A blk | Six1-Eya2 blk | TDP1 block
CCN(CC(O)CON=C1c2ccccc2-c2ccccc21)S(=O)(=O)c1ccc(Cl)cc1 (stereo not given) | -62* | 21µM* | 15µM* | 1 | 4 | -1%
COc1cccc(Cc2nc3cccnc3n2C2CCN(Cc3ccc(C)s3)CC2)c1 | . | -4% | -1% | . | . | .
CC(=O)c1ccc(NC(=O)c2cc3c(=O)oc4ccc(C)cc4c3s2)cc1 | . | 8% | -5% | . | . | 3%
COc1ccc(C2C(C#N)=C(N)Nc3onc(C(C)(C)C)c32)c(OC)c1 (stereo not given) | -30 | ? | 18µM* | -4 | 5 | 3%
CCOc1cc(/C=N/Nc2nc(-c3cccc(S(=O)(=O)N4CCCC4)c3)cs2)ccc1O | -83* | 13µM* | 8.2µM* | ? | ? | -4%
COC(=O)CC1Oc2ccccc2N(Cc2ccc(C)cc2)C1=O (stereo not given) | 30 | 16µM* | 26µM* | 0 | 1 | 0%
COc1cc(C(=O)NC2CCN(C)CC2)ccc1Nc1ncc2c(n1)N(C1CCCCC1)CCC(=O)N2C | 4 | 0.92µM* | 0.58µM* | -2 | -5 | .
O=C(CCc1ccccc1)Nc1cccc([N+](=O)[O-])c1 | -7 | -1% | -37% | -10 | -1 | 7%
COc1cc([C@H]2Oc3c(OC)cc(CCCO[C@@H]4O[C@H](CO)[C@@H](O)[C@H](O)[C@H]4O)cc3[C@@H]2CO)ccc1O | 5 | -6% | 4% | 3 | -3 | .
Cc1sc2nc(SCC(=O)N(C)c3ccccc3)n(C)c(=O)c2c1C | 0 | 18µM* | 13µM* | 0 | 8 | 7%
CC(C)Oc1cccc(C(=O)C2CCCN(C(=O)c3ccccn3)C2)c1 (stereo not given) | 36 | 21µM* | 10µM* | -2 | -4 | 5%
COC1C=COC2(C)Oc3c(C)c(O)c4c(O)c(c(CN5CCN(C)CC5)c(O)c4c3C2=O)NC(=O)C(C)=CC=CC(C)C(O)C(C)C(O)C(C)C(OC(C)=O)C1C (stereo not given) | -6 | 23µM* | 21µM* | -14 | -8 | .
CCOC(=O)c1c(C)[nH]c(O)c1C=Nc1ccccc1 | -4 | -26% | ? | ? | -29 | 8%
NC(=S)NC(=O)/C=C/c1ccccc1 | -96* | -10% | ? | 3 | 5 | 5%
O=S(=O)(NC1CC1)c1ccc(S(=O)(=O)N2CCCC3(CCCCC3)C2)cc1 | 3 | 13µM* | ? | 9 | 6 | 3%
CCOc1ccc(CNc2ncc(-c3ccccc3)n2C)cc1 | -12 | -20% | ? | -8 | -4 | .
COc1ccc(-c2nc(C#N)c(NCc3ccco3)o2)cc1 | -27 | ? | 16µM* | . | -18 | 7%
OC[C@@H]1CN(Cc2ccc(-c3ccccc3)cc2)C[C@H](n2cnc3c(NC4CC4)ncnc32)O1 | 9 | ? | ? | -1 | -7 | .
Cn1c(=O)c2cc(NC(=O)CCc3ccc(O)cc3)ccc2n1Cc1cccc(C(F)(F)F)c1 | 0 | ? | 21µM* | 1 | 0 | .
CC1Cc2ccccc2N1S(=O)(=O)c1cnc(Cl)c(Cl)c1 (stereo not given) | ? | 16µM* | 10µM* | 3 | 4 | .
O=C(COC(=O)c1ccccc1Cl)Nc1nccs1 | -1 | -17% | -7% | 6 | 4 | 0%
C=CCc1ccc(OCCCCN2CCC(C)CC2)c(OC)c1 | -7 | ? | 16µM* | -11 | -3 | 8%
CCOCCOc1nc2c(c(=O)n(C)c(=O)n2C)n1CCc1ccccc1 | 19 | 18µM* | 21µM* | 3 | -1 | -4%
CCCCOc1ccc(CNC(=O)c2cccc(NC(=O)N3CCSc4ncccc43)c2)cc1 | . | ? | 16µM* | . | . | 0%
Cc1ccc(Cl)cc1N1CCN(C(=O)CN2C(=O)COc3ccc(S(=O)(=O)N4CCCCCC4)cc32)CC1 | . | . | . | . | . | 1%
SMILES | IL1B secr inh | DT40 TDP1 CPT | TDP1 cell noCPT | CtBP-E1A blk | Six1-Eya2 blk | TDP1 block
CCCCc1c(-c2ccccc2OC)ncn1CCc1ccc(OC)cc1 | -79* | 18µM* | 23µM* | 1 | -23 | .
CCc1ccc(OCC(=O)NNC(=S)NC(=O)C2CC2)c(Br)c1 | 110 | 16µM* | 13µM* | -16 | -10 | 5%
CC(=O)Oc1c(Cl)cc(Cl)cc1/C=C/c1ccc2ccccc2n1 | -66* | ? | -6% | 33 | 42 | ?
Cc1cccc(C)c1NC(=O)CN1C(=O)S/C(=C\c2cccn2-c2cccc(C(=O)O)c2)C1=O | 7 | 1% | -6% | -1 | -11 | .
Cc1ccc(C2Nc3ccc4ccccc4c3C3=C2C(=O)CC(C)(C)C3)o1 (stereo not given) | -52* | ? | ? | 0 | -2 | -8%
Cc1ccccc1C(=O)Nc1nc2nc(-c3ccccc3)cc(=O)n2[nH]1 | . | -6% | -17% | . | . | 7%
O=C(OC1CCCCC1)c1ccc(NC(=O)C2CCCCC2)cc1 | -25 | ? | 21µM* | 7 | 15 | -4%
CCOc1ccc(N2CC(NC(=O)CCc3ccccc3)CC2=O)cc1 (stereo not given) | . | 4% | -1% | . | . | 0%
CC1Nc2nc(N(C)C)[nH]c(=O)c2NC1C (stereo not given) | 31 | 26µM* | ? | 1 | -27 | 8%
CCc1nc(SC)ncc1C(=O)N1CCN(c2cc(Cl)ccc2C)CC1 | . | ? | 21µM* | . | . | -1%
CCN(CC)S(=O)(=O)c1ccc2[nH]c(=O)cc(C(=O)Nc3ccc(C)cc3)c2c1 | 5 | -2% | -17% | 5 | -10 | -5%
COc1ccnc(NCc2cccnc2)c1C#N | 15 | 3% | 29µM* | -2 | 1 | 4%
CCCNC(=O)c1cc(-c2ccc(OC)cc2)n(CCCOC)c1C | -4 | -20% | ? | -3 | -4 | 3%
